Source: PubChem
CYP2C19 act – human CYP2C19 activators, primary screen, biochemical, luminescence | recombinant CYP2C19, luciferin-H EGE luminescence; active compounds read high; 0 = fully inhibited enzyme, 1 = untreated enzyme | activation factor at 5 µM | 96,000 tested, under 10 active | Cytochrome P450 2C19 (Homo sapiens), P33261 | AID 1025, 2008;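 active means activation factor of at least 2 at 5 µM in the primary screen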;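 further: 0 = wells with 2.5 mM tranylcypromine and 1 = vehicle-only wells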
CYP2C9 act – human CYP2C9 activators, primary screen, biochemical, luminescence | Cytochrome P450 2C9 (Homo sapiens), P11712 | recombinant CYP2C9, luciferin-H conversion; active compounds read high; factor 1 = untreated enzyme, 0 = blocked | activation factor at 5 µM | 96,000 tested, 1.4% active | AID 1024, 2008;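 active means activation factor of 2 or more for CYP2C9 at a 5 µM dose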;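 further: 0 = sulfaphenazole-blocked wells and 1 = vehicle-only wells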
sEH activator – soluble epoxide hydrolase activators, primary screen, biochemical, human sEH. Bifunctional epoxide hydrolase 2 (Homo sapiens), P34913. purified human sEH enzymatic activity, activator screen. activation, % at 2 µM. 91,000 tested, 0.04% active; in the data active means activation above about 37%
Target sequence (P34913 whole entry, looked up): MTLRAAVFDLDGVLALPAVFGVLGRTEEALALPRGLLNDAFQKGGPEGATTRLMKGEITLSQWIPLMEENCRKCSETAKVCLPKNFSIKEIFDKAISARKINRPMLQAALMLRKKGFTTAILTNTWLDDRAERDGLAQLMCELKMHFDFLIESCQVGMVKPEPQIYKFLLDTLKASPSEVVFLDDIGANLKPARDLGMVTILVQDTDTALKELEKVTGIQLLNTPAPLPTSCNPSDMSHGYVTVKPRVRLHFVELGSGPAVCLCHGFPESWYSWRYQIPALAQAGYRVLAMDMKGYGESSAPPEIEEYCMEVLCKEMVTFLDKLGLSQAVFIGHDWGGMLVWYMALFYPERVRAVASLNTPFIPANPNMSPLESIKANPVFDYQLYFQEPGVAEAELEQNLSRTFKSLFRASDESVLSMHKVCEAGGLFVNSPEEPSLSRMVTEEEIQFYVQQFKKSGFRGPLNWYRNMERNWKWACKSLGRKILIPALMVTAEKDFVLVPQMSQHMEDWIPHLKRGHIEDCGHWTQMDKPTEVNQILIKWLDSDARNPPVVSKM
sEH inhibitor – soluble epoxide hydrolase inhibitors, primary screen, biochemical, human sEH. inhibition, % at 2 µM. 91,000 tested, 0.34% active. AID 707, 2007. recombinant human sEH enzymatic activity assay. Bifunctional epoxide hydrolase 2 (Homo sapiens), P34913; in the data active means inhibition above about 80%
CYP2C9 inh – blockers of cytochrome P450 2C9 activity – biochemical, luminescence, ADME assay, primary screen; P11712; CYP2C9 Supersomes, luciferin-H conversion; inhibition, % at 5 µM; 96,000 tested, 20% active; AID 777, 2007;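 active means blocking of liver enzyme CYP2C9 beyond about 50% at 5 µM, limit read from the data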
CYP2C19 inhib – blockers of cytochrome P450 2C19 activity – biochemical, luminescence, ADME assay, primary screen | P33261 | CYP2C19 Supersomes, luciferin-H EGE luminescence, 30 min | inhibition, % at 5 µM | 96,000 tested, 21% active | AID 778, 2007;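 active means CYP2C19 inhibition above a set limit at 5 µM in the primary screen, cut at about 50% in these data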;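 further: plate controls were negative control wells for no effect and 2.5 mM tranylcypromine positive control for full effect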
Active calls of the source: *; . = no result shown. Shown are actives, neighbours in structure and some others; about 27% of the full set was active somewhere.

SMILES	CYP2C19 act	CYP2C9 act	sEH activator	sEH inhibitor	CYP2C9 inh	CYP2C19 inhib
O=C(CN1CCCCC1)Nc1ccc(F)c(Cl)c1	0.2	0.9	.	.	8	81*
COC(=O)c1ccc(-c2ccc(C(=O)N3CCCN(C)CC3)cc2)cc1	0.9	1.3	.	.	-26	7
O=C(NCc1ccc(Cl)cc1)c1ccc(Cn2cc(C(F)(F)F)ccc2=O)cc1	0.9	0.5	-20	23	47	10
CCN(CC)NC(=S)Nc1ccccc1	0.7	1.2	-2	4	-15	28
COc1ccccc1C(=O)Nc1cccc(-c2cn3ccsc3n2)c1	0.9	0.7	-6	10	29	13
CN(C(=O)COc1cc(=O)n(C)c2ccccc12)c1ccc(Br)cc1	0.9	0.3	-1	0	67*	8
CC(=O)N1CCc2cc(Br)cc(S(=O)(=O)NCC3CCCO3)c21 (centres undefined)	0.8	1.1	-5	3	-5	24
Cc1cccc(OCCCSc2nc3ccccc3[nH]2)c1	0.2	1	-8	8	2	77*
Cc1cc(C)c(C)c(S(=O)(=O)Nc2ccc(OCC(=O)O)cc2)c1C	1.1	0.2	12	-12	76*	-8
Cc1cccc(NC(=O)Cc2coc3ccc4ccccc4c23)n1	0.1	2.3*	2	-2	-127	88*
Cc1csc(NC(=O)Cc2c[nH]c3ccccc23)n1	0.6	0.7	10	-9	28	35
O=C(c1ccc2snnc2c1)N1CCCC1	0.7	0.9	8	-9	10	28
Cn1nnnc1SCC(=O)Nc1cc(C(=O)O)cc(C(=O)O)c1	1	1	-7	5	4	3
COC(=O)c1ccc(CSc2nc3ccc(Cl)cc3[nH]2)o1	0.5	0.2	-32	33	80*	54*
Cn1cccc1Cc1nnc(SCC(=O)Nc2ccc3c(c2)OCO3)n1CCc1ccccc1	0.4	0.4	.	.	57*	55*
CCOC(=O)c1c(NC(=O)CC2Nc3cc(C)c(C)cc3NC2=O)sc(C)c1C (centres undefined)	0.6	0.3	7	-4	69*	44
Cc1cccc(C(=O)NC(=S)Nc2ccc(Cc3ccncc3)cc2)c1	0.1	0.1	-17	19	92*	89*
CCCCCN=C(C)c1c(O)c2ccccc2oc1=O	0.1	0.2	-8	9	78*	88*
CCC1CCCCN1Cc1nc2c(c(=O)n(C)c(=O)n2C)n1Cc1cccc2ccccc12 (centres undefined)	0.9	0.6	.	.	40	10
Cc1nc(-c2c(C(F)(F)F)noc2-c2ccc(O)cc2O)cs1	0.3	0.9	24	-25	6	69*
COc1cc2c(C)nc(C)c(C#N)c2cc1OC	1.1	1	2	-6	0	-6
Cc1sc2nc(SCC(=O)N(C)C)[nH]c(=O)c2c1C	0.7	0.5	-3	8	54*	34
CCOC(=O)c1ccc(-n2nc(C(F)(F)F)c3c(C)cc(=O)oc32)cc1	.	.	0	3	.	.
CC(=O)c1cccc(NC(=O)CCNS(=O)(=O)c2cccc3nsnc23)c1	0.9	1.1	-8	10	-9	5
CC(C)COC(=O)C1C2C=CC3(CN(C4CCCC4)C(=O)C13)O2 (centres undefined)	1	1	.	.	4	-4
SMILES	CYP2C19 act	CYP2C9 act	sEH activator	sEH inhibitor	CYP2C9 inh	CYP2C19 inhib
Clc1ccc(-c2cc(CSc3ccccc3)on2)cc1	0.6	0.8	.	.	23	37
CCN1CCN(C2CCN(C(C)=O)CC2)CC1	1.1	1.1	.	.	-12	-7
S=C(NCc1ccco1)N1CCN(C(c2ccccc2)c2ccccc2)CC1	0.7	0.3	0	3	72*	35
CN(CCOC(=O)c1ccc2c(c1)OCCO2)Cc1ccccc1	0.5	0.4	-4	6	62*	54*
CS(=O)(=O)N(CC(=O)Nc1ccccc1)Cc1ccc(Cl)cc1	0	0.1	6	-3	89*	96*
COc1ccccc1NC(=O)N(Cc1ccco1)Cc1cc2c(C)ccc(C)c2[nH]c1=O	.	.	-13	11	.	.
O=C(COc1ccc(S(=O)(=O)N2CCCC2)cc1)NCCC1=CCCCC1	0.6	0.1	-4	7	86*	43
CC(=O)Nc1nc(CC(C)C)cc(-c2ccco2)c1C#N	1.1	1	-2	5	1	-11
CC(C)c1c(O)nc(SCC(=O)Nc2ccc3c(c2)CCC3)[nH]c1=O	0.9	0.8	.	.	22	8
CCCCNC(=O)Nc1ccccc1C(=O)NCCC	.	.	-1	4	.	.
CS(=O)(=O)N(CC(=O)N1CCN(c2ccc(F)cc2)CC1)c1cccc(Cl)c1	0.6	2.4*	6	-4	-139	37
Cc1cc(OCC(=O)NCCCN(C)C)cc(C)c1Br	0.9	1.2	-5	6	-23	8
O=C(NCCCn1ccnc1)Nc1cccc(Cl)c1	0	0	-10	11	100*	96*
N#Cc1nc(-c2cccs2)oc1NCCc1ccccc1	0.7	0.3	6	-8	68*	26
CC1=C(C(=O)N2CCCCCC2)C2(CCC(C)CC2)OC1=O (centres undefined)	0.6	0.9	5	-6	7	42
Clc1ccc(-n2nnnc2-c2cnc(-c3ccncc3)nc2-c2cccs2)cc1	.	.	8	-7	.	.
COc1ccc(CCNC(=O)C(C)OC(=O)c2ccco2)cc1OC (centres undefined)	0.7	0.6	7	-9	40	34
CC1(C)Cc2c(c(N3CCCCC3)[nH]c(=S)c2C#N)CS1	1	0.6	.	.	38	4
CCCCN(CCCC)CP(=O)(c1ccccc1)c1ccccc1	0.8	0.8	0	-2	20	23
Cc1ccc(N2C(=O)CSC23C(=O)Nc2ccccc23)cc1 (centres undefined)	0.2	0.6	.	.	42	79*
O=C(NCC1CCCO1)C1CC(c2ccccc2Cl)=NO1 (centres undefined)	0.4	4.2*	2	-5	-318	56*
CCn1c2ccccc2c2cc(NC(=O)C(C)Oc3ccc(OC)cc3)ccc21 (centres undefined)	0.3	0.5	-3	3	48	69*
N#C/C(=N\Nc1ccccc1Cl)C(=O)c1ccccc1	0.7	0.8	4	-2	22	30
COc1ccc(C2c3c(oc4ccccc4c3=O)C(=O)N2Cc2ccncc2)cc1OC (centres undefined)	.	.	15	-17	.	.
COc1ccccc1NC(=O)CN1CCN(c2ccccc2F)CC1	0.1	0.3	8	-8	66*	88*
